Screening data from PubChem.
Only some compounds are listed: those with a hit (about 21% of all), similar ones and a draw of the others.
Sm TGR block – S. mansoni TGR enzyme inhibition | Q962Y6 | purified TGR, DTNB reduction, TNB absorbance 405 nm | Potency, µM (highest dose often 114 µM), inactives show at the highest dose activity change, negative = inhibition, actives largely listed as inhibitors | AID 485364 | 3% of 360,000 active; note: potency is the fitted concentration of half-maximal effect; % is set by controls: 0 for no effect and ±100 for the full control effect; nearly all actives have a fitted effect of over 60% in size
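Kinetic colorimetric format: TGR-catalysed, NADPH-driven DTNB reduction monitored via TNB absorbance. Enzyme dispensed at 20 nM; compound exposure 15 min at room temperature before reaction start.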
Shiga toxin inh – blocks Shiga toxin action in Vero cells. Vero cells, Shiga toxin protein synthesis inhibition reporter. inhibition, % at 38.7 µM. 9.2% of 290,000 active. AID 2315; in the data active = inhibition mostly above about 28%, no sharp cut-off; inactive = mostly below about 43%; note: 0% is about no effect
Cycloheximide cs – affects cycloheximide protein synthesis inhibition readout, counter-screen. max response, %. cell reporter, cycloheximide protein synthesis inhibition counterscreen. 12% of 300,000 active; in the data active = max response mostly above about 13%, no sharp cut-off; inactive = mostly below about 14%; note: read at 38.3 µM for the half of the compounds with a filed dose; 0% is about no effect
Pf growth 48h – inhibits P. falciparum growth in the first generation, 48 h | P. falciparum luciferase growth in erythrocytes, 48 h | Potency, µM (series often up to 28.7 µM), without a hit: top-dose activity change, negative = inhibition, most hits filed as inhibitors | 5.9% of 310,000 active; note: potency is the fitted concentration of half-maximal effect; % is set by controls: 0 for no effect and ±100 for the full control effect
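Luciferase-expressing parasites in RBCs, 2% Hct / 0.1% parasitemia final; RPMI 1640 + 0.5% Albumax; 37 C, 5% CO2, one generation; luminescence read-out, lower signal = inhibition.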
NS1 inh – inhibitors of influenza NS1 protein function. 0.4% of 270,000 active. Potency, µM (series often up to 46.1 µM), for inactives: at the highest dose activity, positive = more growth. AID 2326; calls by dose curve; note: potency is the fitted concentration of half-maximal effect; actives are rising curves; nearly all actives have a fitted effect of over 50% in size
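Recovery from NS1-induced slow growth read by OD600 in budding yeast switched to galactose assay medium (pH 6.0, -URA) at 1:100 dilution. Compound 23 nl per well; the matching strain lacking NS1 serves as control.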
Pf growth 96h – inhibits malaria parasite growth, 96 h. Potency, µM (doses to about 28.7 µM), inactives show at the top dose activity change, negative = inhibition, most hits filed as inhibitors. 6.9% of 320,000 active. P. falciparum luciferase reporter growth, 96 h; note: potency is the fitted concentration of half-maximal effect; % is set by controls: 0 for no effect and ±100 for the full control effect
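Cell-based qHTS: luciferase-tagged P. falciparum in erythrocytes (2% hematocrit, 0.05% parasitemia final) incubated with compounds for 96 hours, 37 C, 5% CO2; luciferase detection reagent then added and luminescence measured.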
* = called active by the depositor; ? = inconclusive; . = not tested or not shown; [ ] = remark or other dose. Unless noted, calls come from the whole dose curve; as a rule, active = well fitted curve in the direction sought with a large enough effect; inconclusive = small, poorly fitted or top-dose-only effect, or another doubt; inactive = no such curve, though single readings can be large; an effect the other way counts as inactive or inconclusive.

SMILES	Sm TGR block	Shiga toxin inh	Cycloheximide cs	Pf growth 48h	NS1 inh	Pf growth 96h
FC(F)(F)C1=CC(c2ccc(Cl)cc2)=NCCN1	-1.1%	-1.9	6.2	?	-7.9%	2.62µM*
O=C(OCCOCCN=C1NS(=O)(=O)c2ccccc21)c1ccccc1Br	-3.1%	12.2	-3.9	9.1%	1.3%	?
C=CCN(c1ccccc1)S(=O)(=O)c1cccc(C(=O)NCC(c2ccccc2OC)N2CCCC2)c1 (stereo not drawn)	2.2%	.	.	?	.	?
COc1ccc2cc(CN(C(=O)Nc3ccccc3OC)C3CCCC3)c(=O)[nH]c2c1	-0.1%	-8.2	-4.8	2.33µM*	5.2%	17.2%
COc1ccc(NC(=S)N(CCCN2CCOCC2)Cc2cn(C)c3ccccc23)cc1OC	3.2%	-11.3	-4.4	?	12.8%	4.15µM*
CCCC(=O)NC(c1ccc(OC)cc1)c1c(O)ccc2ccccc12 (stereo not drawn)	-13.6%	-13.1	-3.2	11.7µM*	-25.1%	-0.9%
CC(C)(C)C(=O)OC1=CN(Cc2ccccc2)S(=O)(=O)c2ccccc21	5.8%	.	.	.	.	.
COc1cc(CCNC(=O)c2ccccc2NC(=O)C2=C(C)OCCS2)cc(OC)c1OC	1.9%	-7.0	0.4	?	-10.5%	-23.2%
COc1cc(OC)cc(C(=O)O/N=C(\N)c2ccccn2)c1	15.7%	115.9*	51.5*	?	-41.9%	?
Cc1nn(CC#N)c(=O)n1-c1cccc(F)c1	-11.2%	-17.0	-6.3	2.6%	0.0%	.
c1ccc(SCc2nc(-c3ccncc3)no2)cc1	0.2%	84.0*	43.8*	-30.5%	-6.2%[9.22 µM]	.
CC(=O)OCCNc1cc(Sc2nc3ccccc3[nH]2)c2nonc2c1[N+](=O)[O-]	0.316µM*	-10.3	-1.5	?	?	?
CCOC(=O)c1cc(-c2ccc(F)cc2)n(CCC(=O)Nc2nc3ccc(OC)cc3s2)c1C	-9.1%	.	.	.	.	.
C=CCN1C2CCCC1CC(NC(=S)Nc1ccc(Cl)cc1)C2 (stereo not drawn)	.	-17.4	-6.2	?	2.6%	28.8%
NC(N)=N[C@H](CC(=O)O)c1ccccc1	.	.	.	.	-2.8%	.
O=C(Cc1cccs1)NCc1ccccc1Br	-8.5%	62.8*	36.5*	102.8%	-5.6%	?
COc1cccc(NC(=O)CSc2nc3n[nH]c(C)c3c(=N)n2-c2cccc(OC)c2)c1	10.6%	-10.3	2.4	10.4µM*	9.6%	171.7%
C/C(=N/N=C/c1ccc(N(C)C)cc1)c1ccccc1	-7.9%	167.6*	47.2*	250.4%	-24.6%	?
Cc1cccc(N/C=C(\[N+](=O)[O-])S(=O)(=O)c2ccccc2)c1C	-24.0%	-1.9	2.3	11.7µM*	.	23.7%
COc1ccc(N2CCN(CCNC(=O)C3CC(=O)N(C4CCCC4)C3)CC2)cc1 (stereo not drawn)	7.5%	-24.3	-3.2	16.6%	-10.5%	1.85µM*
Cc1cc(OCC(=O)N2CCCCCC2)ccc1[N+](=O)[O-]	4.1%	17.3	42.5*	120.6%	-4.4%	52.8%
Cn1cccc1C(=O)NNC(=O)COc1ccccc1F	4.0%	86.4*	32.8*	139.6%	2.5%	150.1%
CCc1c(C)nc(SCC(=O)N2CCN(c3ccccc3)CC2)[nH]c1=O	20.4%	1.3	7.7	27.3%	.	0.0%
c1ccc(Cn2nc(-c3ccccc3)nc2-c2ccccc2)cc1	-2.3%	52.0*	54.0*	79.2%	-13.6%	15.0%
CC1(C)Cc2ccccc2-c2nnc(SCC(=O)N3CCN(c4ccccc4)CC3)n21	8.9%	-7.2	1.2	-23.2%	-3.8%	.
SMILES	Sm TGR block	Shiga toxin inh	Cycloheximide cs	Pf growth 48h	NS1 inh	Pf growth 96h
COc1ccc(C)cc1N(C(=O)c1cccc(F)c1)c1nc2ccccc2s1	3.0%	-4.1	-1.0	?	10.2%	?
Nc1c(C(=O)Nc2ccc(S(=O)(=O)N3CCCC3)cc2)sc2nc3cc4c(cc3cc12)CCC4	2.0%	21.6*	27.4*	1.85µM*	6.3%	-9.4%
CCCCNS(=O)(=O)c1cc(-c2nn(C)c(=O)c3ccccc23)ccc1C	-25.9%	-5.5	2.1	13.1µM*	-0.8%	14.3%
N#Cc1cnc2nc(SCc3ccccc3)nn2c1	7.1%	70.1*	35.0*	101.3%	1.4%	189.4%
Cc1oc(C(=O)O)cc1CSCc1cc(C(=O)O)c(C)o1	44.7µM*	16.2	12.0*	13.0%	?	11.0%
COc1ccccc1NC(=O)c1ccc(NS(=O)(=O)c2ccc(F)c(F)c2F)cc1	-18.4%	19.7	3.7	19.9%	26.3%	-6.7%
CCCCN1CCC(n2c(=O)[nH]c3ccccc32)CC1	.	.	.	.	-15.9%	.
Cc1cc(C(=O)CSc2nc3ccccc3c(=O)[nH]2)c(C)n1C	?	132.5*	33.7*	15.1%	-8.7%	34.9%
Cc1cccc(N2C(=O)C(O)=C(C(=O)c3cccs3)C2c2ccc(C(C)C)cc2)n1 (stereo not drawn)	-2.1%	26.3	9.8	13.4%	4.7%	34.0%
COc1cc(CN2CCN(C(O)(c3ccccc3)c3ccccc3)CC2)cc(OC)c1OC	-12.1%	-8.7	-5.3	?	2.5%	?
CCOC(=O)c1cc2c(=O)[nH]ccc2nc1C(F)(F)F	-7.0%	-5.2	-0.8	?	0.9%	6.57µM*
COC(=O)[C@@H](NC(=O)Nc1cccc(Br)c1)C(C)C	-22.8%	-9.6	-2.0	19.6%	0.3%	26.5%
COc1ccccc1Nc1ncnc2c1cnn2-c1cccc(C)c1	14.9%	82.8*	51.0*	76.7%	-5.4%	5.6%[5.75 µM]
CCOc1ccc(OCC(=O)N2CCOCC2)cc1	-15.7%	25.3	14.5	21.3%	0.1%	8.4%
COC(=O)c1ccc2c(c1)N(Cc1nc(-c3cccc(C)c3)oc1C)C(=O)C1CCCN21 (stereo not drawn)	-29.9%	-4.4	1.8	.	7.7%	?
OCc1ccccc1NC(=S)Nc1cccnc1	?	1.9	-3.1	.	2.5%	-19.0%
C=CCC(O)(CC=C)C(C)N (stereo not drawn)	0.7%	-24.1	-3.1	-13.2%	-3.9%	6.2%
O=C(Nc1ccc2oc(=O)ccc2c1)c1cc2ccccc2o1	3.5%	53.7*	35.3*	155.2%	24.5%	?
O=C(NNC(=S)Nc1ccc(Cl)c(Cl)c1)c1cccc([N+](=O)[O-])c1	-1.6%	9.6	1.9	3.2%	-32.5%	25.2%
COc1cccc(/C=C2\CCCCC2=O)c1	-31.1%	38.5	15.5*	-6.6%	-3.8%	-1.9%
Cn1ncc(Cl)c(Oc2ccc(C(C)(C)C)cc2)c1=O	6.6%	-3.9	20.3*	-23.8%	-21.5%	?
CC(C)n1nnnc1SCC(=O)N1CCN(Cc2ccc3c(c2)OCCO3)CC1	0.0%	.	.	11.7µM*	.	10.4µM*
Cc1cc2nc(Sc3c([N+](=O)[O-])nc(C)n3Cc3ccccc3)[nH]c2cc1C	17.8µM*	-10.0	-1.8	10.4µM*	-1.7%	?
COc1ccc(-n2ncc(S(=O)(=O)c3ccccc3)c2-c2ccc(Cl)cc2)cc1	2.2%	-3.3	11.4	11.7µM*	14.9%	?
Clc1ccc(SCc2cn3cccnc3n2)cc1	0.0%	96.9*	26.6*	65.4%	-50.1%	64.7%
CCOc1ccccc1C1C2CCCCC2(O)CCN1C(=O)c1cccs1 (stereo not drawn)	0.7%	55.4*	43.8*	?	10.3%	?
Cc1ccc2nc(COc3ccccc3NC(=O)C(C)(C)C)cc(=O)n2c1	4.6%	.	.	.	.	.
